# Only some compounds are listed: those with a hit (about 10% of all), similar ones and a draw of the others.
# Mm-Cpn inhibitor: blocks the Methanococcus maripaludis chaperonin Mm-Cpn. 330,000 compounds, 0.031% hits. Potency, µM (titrated, usually from 76.9 µM), without a hit: top-dose activity, negative = inhibition, hits mostly inhibitors. purified Mm-Cpn ATPase, ADP Transcreener TR-FRET. AID 504842; further: potency means the concentration at half of the fitted maximal effect; nearly all actives have a fitted effect of over 80% in size
#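 ATP (10 uM final) was added to archaeal chaperonin (25 nM final) after 10 min exposure to test compound at 37°C; after 30 min further incubation, ADP was detected by competitive TR-FRET.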
# CCT chaperon mod: cytosolic chaperonin activity modulation. purified chaperonin ATPase assay, HTRF ADP detection, 30 min. activity change, % (no concentration beside the values), hits read low. 360,000 compounds, 0.3% hits; in the data active means activity change below about -30%
#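 Enzyme 40 or 20 nM (batch-dependent) in Tris pH 7.4/KCl/MgCl2/DTT; cpd 76 uM single point; ATP 10 uM; 30 min 37 °C; Transcreener ADP HTRF detection, 30 min RT; ratio 665/615.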
# PLK1 PBD inh: inhibitors of human PLK1 polo-box domain binding. P53350. Plk1 PBD binding of FITC phosphopeptide, fluorescence polarization. Potency, µM, without a hit: max response, negative = inhibition, most hits filed as inhibitors. 360,000 compounds, 2.8% hits. AID 720504; further: potency means the concentration at half of the fitted maximal effect; series mostly up to about 57 µM; nearly all actives have a fitted effect of over 65% in size
# VDR inhibitor: vitamin D3 receptor (human) inhibition; VDR-SRC2-3 peptide fluorescence polarization, 2 h; Potency, µM, for inactives: max response, negative = inhibition, most hits filed as inhibitors; 400,000 compounds, 0.93% hits; AID 504847; further: potency means the concentration at half of the fitted maximal effect
# Target sequence (P11473 whole entry, looked up): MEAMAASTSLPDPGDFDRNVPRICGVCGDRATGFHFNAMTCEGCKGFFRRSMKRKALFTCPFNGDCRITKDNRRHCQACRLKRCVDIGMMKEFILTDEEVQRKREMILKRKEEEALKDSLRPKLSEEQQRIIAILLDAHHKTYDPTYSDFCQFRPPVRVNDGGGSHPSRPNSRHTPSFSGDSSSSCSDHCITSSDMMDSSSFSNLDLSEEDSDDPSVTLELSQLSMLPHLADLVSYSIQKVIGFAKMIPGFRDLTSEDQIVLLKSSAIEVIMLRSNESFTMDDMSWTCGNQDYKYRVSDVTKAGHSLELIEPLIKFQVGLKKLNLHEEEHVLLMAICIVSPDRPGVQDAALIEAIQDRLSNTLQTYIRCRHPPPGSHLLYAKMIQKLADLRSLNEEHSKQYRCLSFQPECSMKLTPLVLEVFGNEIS
#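 Measured by FP: displacement of SRC2-3 coactivator peptide from VDR by library compounds, following a two-hour ambient incubation.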
# Sfp PPTase inh: blocks B. subtilis Sfp PPTase activity. Biochemical Sfp PPTase activity, qHTS. Potency, µM, inactives show largest response in the series, negative = inhibition, hits mostly inhibitors. 310,000 compounds, 3.5% hits;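 further: the enzyme is Sfp with the accession as filed and its product quenches rhodamine fluorescence; potency means the concentration at half of the fitted maximal effect; 0% = enzyme reaction without inhibitor and -100% = no enzyme wells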
#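 Fluorescence-quenching assay with 15 nM Sfp, 5 uM rhodamine-CoA and 12.5 uM BHQ-2-labelled ybbR peptide in pH 7.6 Hepes/MgCl2 buffer. Enzyme was pre-incubated with compound for 15 min at room temperature. Rate was taken from the 30-min fluorescence change (525/598 nm).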
# G9a block: inhibitors of human histone lysine methyltransferase G9a. AID 504332. Q96KQ7. G9a H3K9 monomethylation, AlphaScreen, 2 h. Potency, µM (top dose mostly 102 µM), for the others: top-dose activity, negative = inhibition, most hits filed as inhibitors. 350,000 compounds, 8.8% hits; further: potency means the concentration at half of the fitted maximal effect; nearly all actives have a fitted effect of over 75% in size
#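 Compounds were preincubated with 20 nM G9a for 15 min, after which biotinylated H3K9 peptide (500 nM) and SAM (20 uM) started a 2 h room-temperature reaction. Monomethylated product was quantified by antibody-based AlphaScreen chemiluminescence.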
# An asterisk follows results filed as active; u = inconclusive; x = no result given; [ ] = dose if it differs, or a comment. Unless noted, the call rests on the fitted dose curve; in most records, active means well fitted curve in the direction sought with a large enough effect; inconclusive means small, poorly fitted or top-dose-only effect, or another doubt; inactive means no such curve, though single readings can be large; an effect the other way counts as inactive or inconclusive. Unless noted, on the % scale 0 is the no-effect control and ±100 the full control effect.
SMILES,Mm-Cpn inhibitor,CCT chaperon mod,PLK1 PBD inh,VDR inhibitor,Sfp PPTase inh,G9a block
O=C(COc1ccc([N+](=O)[O-])cc1)Nc1cccc2cccnc12,x,x,x,17.6%,x,15.9%[59 µM]
O=c1c(-c2ccc(F)cc2)nc2cnc(N3CCNCC3)nc2n1C1CC1,x,x,x,-3.7%,3.6%,13.0%[0.501 µM]
Oc1ccc(-c2nc3ccccn3c2Nc2ccc3c(c2)OCCO3)cc1,x,x,x,15.6%,x,12.6µM*
CC(C)Cn1c(SCC(=O)Nc2cccc(S(N)(=O)=O)c2)nc2ccccc2c1=O,0.9%,5.1,u,-3.6%,-7.8%,-10.7%
CNC(=O)c1cc2cc(OC)ccc2oc1=O,-6.0%,0.4,-1.6%,0.2%,11.7%,13.1%
COc1ccc(CN=C2NN=C(c3cccc(OC)c3)CS2)cc1,-0.2%,-1.4,u,-6.9%,u,u
Cc1cc(=O)[nH]c(/N=C(\N)Nc2cccc3ccccc23)n1,-1.2%,-1.8,-9.0%,-12.6%,-1.8%,79.4µM*
CCOc1ccc(-c2nc(CSCC(=O)N3CCN(c4cccc(C(F)(F)F)c4)CC3)c(C)o2)cc1,x,x,x,7.0%,x,-24.1%[59 µM]
NS(=O)(=O)c1ccc(CCNC(=O)CCS(=O)(=O)c2ccc(Br)cc2)cc1,-0.3%,13.6,u,-25.9%,3.5%,28.2µM*
O=[N+]([O-])c1ccc(-c2ccc(/C=N/Nc3nc(NCc4ccccc4)nc(N4CCOCC4)n3)o2)cc1,-1.2%,2.6,-1.9%,-4.3%,13.5%,25.1µM*
Cn1c(Cc2ccccc2)nnc1SCC(=O)c1cccs1,-1.5%,3.3,-0.1%,-7.3%,-0.3%,50.1µM*
O/N=C/c1ccc2cccc(OCc3ccccc3)c2n1,-2.8%,-0.6,0.8%,12.1%,-8.0%,20µM*
COc1ccc(-n2cnc(=S)[nH]c2=S)cc1,x,-1.8,u,28.2µM*,x,x
CC1CCc2nc(NC(=O)C3CCCO3)sc2C1 (configuration not stated),-1.0%,0.5,23.8µM*,5.5%,-29.1%,u
Oc1oc(-c2ccccc2)nc1C=Nc1ccccc1,-0.7%,-0.3,-12.7%,-4.1%,-12.3%,u
Cc1ccc(-c2nc3ccccn3c2Nc2ccc3c(c2)OCCO3)s1,x,x,x,-7.3%,x,8.91µM*
Clc1nc(Cl)nc(-c2cn(-c3ccccc3)c3ccccc23)n1,-0.1%,-1.3,-10.8%,-26.6%,56.2µM*,12.6µM*
COc1ccc(/C=C(/NC(=O)c2ccccc2)C(=O)N/N=C/c2cccs2)cc1OC,0.9%,-2.3,-2.5%,-11.8%,9.9%,-2.7%[59 µM]
Cc1ccc(S(=O)(=O)c2nc(S(C)(=O)=O)sc2N2CCCCCC2)cc1,-1.0%,-1.4,-18.3%,-6.0%,-7.5%,x
Cc1cccc(N(CC(=O)NCCc2ccccc2)S(=O)(=O)c2ccccc2)c1C,x,x,x,-21.7%,x,-4.7%[59 µM]
O=C(/C(C=Nc1ccc(F)cc1)=C(/O)c1ccco1)C(F)(F)F,u,0.3,-2.0%,0.0%,2.2%,39.8µM*
COc1ccc(/C=C/C(=O)Nc2ccccc2)cc1S(=O)(=O)N1CCOCC1,-0.1%,-2.6,-4.0%,3.2%,26.9%,2.4%
CCS(=O)(=O)Nc1ccc(C2=NN(C(=O)c3ccccc3)C(c3cccs3)C2)cc1 (configuration not stated),-2.0%,-1.7,-12.6%,-18.1%,-5.9%,28.2µM*
Cc1ccc(/C=C2/C(=O)C3(C)CCC2C3(C)C)cc1 (configuration not stated),x,x,x,-5.4%,-4.0%,10.7%[12.7 µM]
CCOC(=O)c1[nH]c2ccccc2c1NC(=O)CC(C)(C)C,-1.5%,-0.9,1.6%,-6.2%,-6.7%,50.1µM*
Cc1cc(C)c2cc(CN(CCO)Cc3nnnn3Cc3ccccc3)c(=O)[nH]c2c1,3.4%,-1.6,-8.1%,-3.9%,-23.4%,39.8µM*
O=C(CN1CCOCC1)Nc1nc2ccc(Br)cc2s1,-0.2%,-0.2,0.0%,-20.4%,-4.1%,50.1µM*
COCCn1c(SCC(=O)Nc2cccc(S(N)(=O)=O)c2)nc2cc(Cl)ccc2c1=O,0.4%,-3.7,7.52µM*,u,-0.4%,2.9%
Cc1cccc(CSC(=N)N)c1,2.6%,1.0,-8.1%,-18.5%,9.7%,18.9%

# Screens from PubChem BioAssay.
